Results from PubChem BioAssay (NCI).
About 83,000 compounds went through this panel and 20% of them were active in at least one assay; those are over-represented in the sample as a whole.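 The test compound was applied at a single concentration to cells in 96-well plates for 48 hours, and percent growth was recorded.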 A number with no mark means an inactive call. Calls of active or inactive are those of the source. The calls were made as follows: active = growth percent below 10; inactive = the rest.

Legend:
Experiment in all cases: NCI-60 one-dose screen, 48 h (100 = growth as untreated, 0 = no growth, -100 = all killed)
Settings in all cases: 10 µM unless noted
SK-MEL-2 melanoma = tested on: SK-MEL-2 melanoma
EKVX NSCLC = tested on: EKVX NSCLC
SN12C renal = tested on: SN12C renal
UO-31 renal = tested on: UO-31 renal
TK-10 renal = tested on: TK-10 renal
ACHN renal = tested on: ACHN renal
CAKI-1 renal = tested on: CAKI-1 renal
A498 renal = tested on: A498 renal
CCRF-CEM leukemia = tested on: CCRF-CEM leukemia
MOLT-4 leukemia = tested on: MOLT-4 leukemia

SMILES | growth (SK-MEL-2 melanoma) | growth (EKVX NSCLC) | growth (SN12C renal) | growth (UO-31 renal) | growth (TK-10 renal) | growth (ACHN renal) | growth (CAKI-1 renal) | growth (A498 renal) | growth (CCRF-CEM leukemia) | growth (MOLT-4 leukemia)
CC(C)=CCCC(C)c1ccc(C)c2c1OCN(CC1CCNCC1)C2 (configuration not stated) | 96.3% | 93% | 76.7% | 60.5% | 86% | 92.9% | 80.2% | 75.6% | 26.7% | 34.1%
C[C@@H]1C[C@@H]([C@@H](CC2CC(=O)NC(=O)C2)OC(=O)CC(=O)c2ccccc2)C(=O)[C@@H](C)C1 | 12.5% | 11.4% | 8.23% (active) | -10.2% (active) | 3.61% (active) | 7.54% (active) | -2.54% (active) | 16.7% | 15.4% | 9.81% (active)
C[C@@H]1CN(c2nc3c(cc2F)c(=O)c(C(=O)O)cn3C(C)(C)C)C[C@H](C)N1 | 97.1% | 104% | 104% | 94.2% | 102% | 99.8% | -7.72% (active) | 107% | 102% | 101%
O=C1Nc2ccc(C(=O)O)c(O)c2C1=O | 103% | 97.8% | 107% | 91.7% | 107% | 104% | 92.2% | 102% | 94.9% | –
Cc1ncc(C(=O)Nc2ccc(CN3CCN(C)CC3)c(C(F)(F)F)c2)cc1C#Cc1cncc2ncccc12 | 14.5% | 78.3% | 50.6% | 1.39% (active) | 82.6% | 26.8% | 50% | -4.12% (active) | 66.7% | 41.6%
Cc1cccc2nnc(-c3ccccc3)n12 | 99.1% | 103% | 93.7% | 85.1% | 98.1% | 105% | 105% | 96% | 99.3% | –
O=C(COc1cccc(/C=C2\Oc3ccc4ccccc4c3C2=O)c1)c1ccc(Cl)cc1 | 57.5% | 92.8% | 91.2% | -7.73% (active) | 115% | 96.8% | 83% | 132% | 25.3% | 74%
NS(=O)(=O)c1ccc(-n2ncc3c(N/N=C/c4ccccc4)ncnc32)cc1 | 70.5% | 108% | 93% | 68.8% | 93.6% | 94.7% | 53.4% | 111% | 84.6% | 71.4%
Cn1ccnc1C(=O)/C=C/c1ccc(C(=O)Nc2nc3ccccc3[nH]2)cc1 | 85.4% | 62.3% | 51.7% | 28.3% | 66.5% | 49.3% | 18.6% | 51.1% | 15.4% | 45.2%
Nc1ccc2c(c1)C(=O)c1cc(Cl)c(Cl)cc1-2 | 95.8% | 74.1% | 90.8% | 49.9% | 113% | 92.1% | 70.4% | 76.5% | 82.8% | 77.1%
CC(NC(N)=S)c1ccccc1 (configuration not stated) | 120% | 103% | 98.3% | 93.2% | 99% | 108% | 104% | 98.1% | 129% | –
COCCCNS(=O)(=O)c1ncnc2nc[nH]c12 | 147% | 101% | 114% | 96.9% | 140% | 118% | 101% | 87% | 101% | 102%
COP(=O)(OC)C(c1ccccc1)(c1ccccc1)c1ccccc1 | 101% | 101% | 97.7% | 113% | 69% | 107% | 83% | 93% | 84.3% | 46.5%
CCOC(=O)c1cc2oc(/C=C/c3cc(=O)c4cc(Cl)ccc4o3)cc2[nH]1 | 82.1% | 89.7% | 62.4% | 81.8% | 113% | 97.8% | 79% | 115% | 105% | 88.9%
Cc1nn(-c2nc3ccccc3s2)c(C)c1Oc1ccccc1O | -9.64% (active) | 93.2% | 73.2% | 38.9% | 100% | 57.8% | 98.8% | 51.7% | 76.6% | 31.6%
O=C(COc1cccc(/C=C2\Cc3ccccc3C2=O)c1)c1ccc(Cl)cc1 | 72.8% | 88.2% | 95% | 18.5% | 163% | 154% | 104% | 90.1% | 89.8% | 107%
O=[N+]([O-])c1cc([N+](=O)[O-])c(N2CCCC2)cc1NN=C(c1ccc(O)cc1)c1ccc(O)cc1 | -47.6% (active) | 90.5% | 128% | -78.1% (active) | 131% | 46.9% | 91.9% | 122% | 55.3% | 57.3%
C[C@]12CCC(=O)C=C1CC[C@H]1[C@@H]3C[C@@H](O)[C@](O)(C(=O)CO)[C@@]3(C)C[C@H](O)[C@@]12F | 109% | 88.4% | 82.9% | 74.1% | 104% | 104% | 78.5% | 97.2% | 97.1% | 84.1%
COC(=O)CC1=C(c2ccc([N+](=O)[O-])cc2)CCC1=O | 103% | 94.5% | 103% | 80.5% | 107% | 102% | 99.8% | 69.5% | 95.3% | 104%
CCCCN1c2nc3ccccc3cc2Sc2cc3ccccc3nc21 | 61.9% | 85.1% | 102% | 22% | 108% | 107% | 460% | 116% | 89.2% | 103%
O=C(Nc1ccc2c(c1)C(=O)c1ccccc1-2)c1ccccc1 | 82.4% | 97.4% | 56.9% | 69.7% | 46.9% | 63.8% | 74.7% | 66.4% | 101% | 97.7%
COc1ccc(Cl)cc1Nc1nc(C(F)(F)F)ccc1C(=O)N/N=C/c1c(Cl)cccc1Cl | 28.3% | 60.5% | 63% | 31.2% | 67.2% | 39.2% | 34.9% | -21.9% (active) | 13.8% | 14.4%
Cc1ccc(S(=O)(=O)N2CCN(C(=O)CSc3nc4ccc(C)cc4[nH]3)CC2)cc1 | 5.46% (active) | 97% | 107% | 93.3% | 129% | 113% | 116% | 99.7% | 94.6% | 74.4%
COc1cccc(C2=NN(C(C)=O)C(c3cc(OC)c(OC)c(OC)c3)C2)c1 (configuration not stated) | 26.9% | 47.4% | 42.7% | -29.9% (active) | 78.4% | 56.1% | 216% | 71.3% | -7.81% (active) | 9.77% (active)
c1ccc(CN=C(NCc2ccccc2)NCc2ccccc2)cc1 | 60.5% | 28.2% | 72.2% | 61.3% | 58.6% | 73.1% | 84.8% | 84.7% | 65.5% | 70.7%
O=C(Oc1ccccc1)C(Br)C(Br)c1ccccc1 (configuration not stated) | 95.3% | 136% | 109% | 93.3% | 83% | 78.2% | -66.7% (active) | 91.3% | -28.7% (active) | 7.62% (active)
O=Cc1ccccc1C(=O)O | 109% | 94% | 104% | 90% | 93.2% | 103% | 96% | 109% | 104% | 98.6%
